High-throughput results: PubChem BioAssay, National Center for Advancing Translational Sciences (NCATS)
Giardia kill: Small Molecules that selectively kill Giardia lamblia: qHTS; Giardia lamblia trophozoite viability; activity change, % at 7.66 µM, hits read low; hit rate 0.15% among 340,000; in the data active = activity change below about -80%; inconclusive = between about -30% and that limit;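 also: parasites exposed to compound for two days anaerobically before the ATP read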
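Anaerobic 48 hrs incubation at 37 deg C of 100 trophozoites/well with test compounds; ATPLite 1-Step luminescence, 15-30 min RT, reports cellular ATP as viability.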
Chronic BCR inh: qHTS Assay to Find Inhibitors of Chronic Active B-Cell Receptor Signaling; ABC-DLBCL IkBa-CBG/CBR reporter, luminescence ratio, 4 h; Potency, µM (series often up to 46.1 µM), hits mostly inhibitors; hit rate 0.05% among 340,000; AID 493014, 2011; active = well fitted inhibition curve with a large enough effect in the signal ratio, with a control signal flat, not every such curve was filed as active; inconclusive = small, poorly fitted or top-dose-only effect, or effect the other way, or a change in a side signal; the % refers to the signal ratio
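Cell line TMD8 (human ABC DLBCL), stably expressing tet-inducible CBG68-IkBa fusion and CBR; IMDM/0.5% FBS; cpd up to 46 uM; dox induction, 4 h, 37C/5% CO2; dual luminescence; green/red ratio; MG132 control.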
RORg inh: qHTS for inhibitors of ROR gamma transcriptional activity; hit rate 5.4% among 310,000; Potency, µM (series often up to 53.6 µM), usual class: inhibitors; Drosophila S2 Gal4-RORgamma UAS-luciferase reporter, 20 h; also: nearly all actives have a fitted effect of over 60% in size
Target sequence (P51450 whole entry, looked up, the tested form may be a part): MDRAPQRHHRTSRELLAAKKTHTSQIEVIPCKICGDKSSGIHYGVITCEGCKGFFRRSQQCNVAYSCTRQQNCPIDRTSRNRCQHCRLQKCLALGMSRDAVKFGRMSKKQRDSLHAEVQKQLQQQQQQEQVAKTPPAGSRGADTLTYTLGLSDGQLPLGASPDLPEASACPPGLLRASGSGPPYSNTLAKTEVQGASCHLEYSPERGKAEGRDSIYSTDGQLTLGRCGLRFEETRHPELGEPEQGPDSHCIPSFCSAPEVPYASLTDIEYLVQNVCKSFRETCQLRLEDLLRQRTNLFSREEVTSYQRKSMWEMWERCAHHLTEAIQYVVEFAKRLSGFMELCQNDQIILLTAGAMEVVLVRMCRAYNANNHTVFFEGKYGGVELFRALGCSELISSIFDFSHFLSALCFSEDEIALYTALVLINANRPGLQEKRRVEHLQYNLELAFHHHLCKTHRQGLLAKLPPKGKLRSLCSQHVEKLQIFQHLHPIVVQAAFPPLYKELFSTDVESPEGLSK
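Compounds are pin-transferred onto Drosophila Schneider cells expressing a copper-inducible Gal4–ROR gamma transactivation domain fusion. After 1 hr, copper sulfate is added to 700 uM final; luciferase is read 20 hr later.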
SW480 rerep: A quantitative high throughput screen for small molecules that induce DNA re-replication in SW480 colon adenocarcinoma cells. Potency, µM (highest dose often 46.1 µM), most hits filed as activators. SW480 DNA re-replication, Hoechst DNA content imaging, 48 h. hit rate 1.8% among 340,000; also: nearly all actives have a fitted effect of over 55% in size
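Compounds, transferred as 23 nL by pin tool, were incubated with cells for 48 hr; DNA content per nucleus was then quantified by Hoechst staining and fluorescence plate imaging.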
MCF10A rereplic: A quantitative high throughput screen for small molecules that induce DNA re-replication in MCF 10a normal breast cells; hit rate 2.9% among 350,000; Potency, µM (series often up to 46.1 µM), actives largely listed as activators; MCF 10A DNA re-replication, Hoechst nuclear intensity, 48 h; also: nearly all actives have a fitted effect of over 50% in size
VP16 counter: VP16 counterscreen qHTS for inhibitors of ROR gamma transcriptional activity; AID 2546, 2010; Potency, µM (series often up to 53.6 µM), usual class: inhibitors; Drosophila S2 Gal4-VP16 UAS-luciferase, luminescence, 20 h; hit rate 3.5% among 310,000;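 also: Gal4-VP16 expression switched on by copper sulfate through the metallothionein promoter; nearly all actives have a fitted effect of over 50% in size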
Numbers stand for hits; [ ] = remark or other dose. Compounds with a hit are over-represented: about 8.3% of the library has one in this group of screens. Unless noted, calls follow the shape of the dose curve; as a rule, active = well fitted curve in the direction sought with a large enough effect; inconclusive = small, poorly fitted or top-dose-only effect, or another doubt; inactive = no such curve, though single readings can be large; an effect the other way counts as inactive or inconclusive.

What do the screens show for `COc1ccc(-c2noc(N3CCC(C(=O)Nc4ccccc4OC)CC3)n2)cc1`?
Giardia kill: inactive; Chronic BCR inh: inactive; RORg inh: inactive; SW480 rerep: inactive; MCF10A rereplic: inactive; VP16 counter: inactive

How did CCOC(=O)c1nn(-c2ccccc2)c2nnc(Cc3ccc(Cl)cc3)c(=O)n12 do in these assays?
Giardia kill: inactive; Chronic BCR inh: inconclusive; RORg inh: inactive; SW480 rerep: inactive; MCF10A rereplic: inactive; VP16 counter: inactive

Results for Cn1cccc1C(=O)N/N=C/c1c(Cl)cccc1Cl ?
Giardia kill: inactive; Chronic BCR inh: inactive; RORg inh: inactive; SW480 rerep: inactive; MCF10A rereplic: inactive; VP16 counter: inactive

Results for CC1=NN(C(N)=S)C(=O)C1N=Nc1ccc(S(N)(=O)=O)cc1 (stereo not drawn) ?
Giardia kill: inactive; Chronic BCR inh: inactive; RORg inh: inactive[1.91 µM]; SW480 rerep: inactive; MCF10A rereplic: inactive; VP16 counter: inconclusive

Results for Cc1cccc(NC(=O)C2CC(=O)N(Cc3ccccc3)C2)n1 (stereo not drawn) ?
Giardia kill: inactive; Chronic BCR inh: inactive; SW480 rerep: inactive; MCF10A rereplic: inactive

What do the screens show for `C=C(C)COc1ccc(-c2[nH]ncc2Oc2ccccc2OC)c(O)c1`?
Giardia kill: inactive; RORg inh: 11µM; SW480 rerep: inactive; MCF10A rereplic: inactive; VP16 counter: inconclusive

What do the screens show for `Cc1noc(C)c1CN1C(=O)NC(Cc2ccccc2)(Cc2ccccc2)C1=O`?
Giardia kill: inactive; Chronic BCR inh: inactive; RORg inh: 11.2µM; SW480 rerep: inactive; MCF10A rereplic: inactive; VP16 counter: inactive

What do the screens show for `O=C(CCCC(=O)Nc1cccc(Br)c1)N/N=C/c1cc([N+](=O)[O-])ccc1O`?
Giardia kill: inactive; Chronic BCR inh: inactive; RORg inh: inconclusive; SW480 rerep: inconclusive; MCF10A rereplic: inactive; VP16 counter: 10µM

Results for O=C(O)c1ccc(N2CCCCCC2)c(N2C(=O)c3ccccc3C2=O)c1 ?
Giardia kill: inconclusive; Chronic BCR inh: inconclusive; RORg inh: inactive; SW480 rerep: inactive; MCF10A rereplic: inactive; VP16 counter: inactive

Results for Cc1ccc(CN(Cc2ccccc2)C(=S)Nc2ccccc2C)o1 ?
Giardia kill: inactive; Chronic BCR inh: inactive; RORg inh: 7.08µM; SW480 rerep: inactive; MCF10A rereplic: inconclusive; VP16 counter: inconclusive

What do the screens show for `O=C(CN1CCCCC1)Nc1ccccc1Oc1ccccc1`?
Giardia kill: inactive; Chronic BCR inh: inconclusive; RORg inh: inactive; SW480 rerep: inactive; MCF10A rereplic: 18µM; VP16 counter: inactive

How did CCc1nnc(NC(=O)CSc2nnc(C(C)NC(=O)c3ccccc3)n2C)s1 (stereo not drawn) do in these assays?
Giardia kill: inactive; Chronic BCR inh: inactive; RORg inh: inactive; SW480 rerep: inactive; MCF10A rereplic: inactive; VP16 counter: inactive

Results for CC(C)(C)[C@@H]1COC(=O)[C@@H](Cc2ccc(F)cc2)C/C=C\C[C@H](CC(=O)N(CCO)Cc2ccccc2)C(=O)N1 ?
Giardia kill: inactive; Chronic BCR inh: inactive; SW480 rerep: inconclusive; MCF10A rereplic: inactive

How did CC1(C)CC(=O)C2=C(C1)c1c(ccc3ncccc13)NC2c1cccs1 (stereo not drawn) do in these assays?
Giardia kill: inactive; Chronic BCR inh: inactive; RORg inh: inactive[10 µM]; SW480 rerep: inconclusive; MCF10A rereplic: 9.2µM; VP16 counter: inactive

What do the screens show for `COc1ccc(-n2ncc3c(NCC(C)C)ncnc32)cc1`?
Giardia kill: inactive; Chronic BCR inh: inconclusive; RORg inh: inactive; SW480 rerep: inactive; MCF10A rereplic: inactive; VP16 counter: inactive

Results for COc1ccc(C2CC(c3ccccc3O)=NN2c2ccccc2)cc1 (stereo not drawn) ?
Giardia kill: inactive; SW480 rerep: 18µM; MCF10A rereplic: 16µM
